# “And” between values parts separate entries of the source, which are not always exact repeats. Equal values may be shown once. Inconclusive results are not listed. Where a call stands in place of a potency, no number is given. The source made the active and inactive calls. Calls follow the shape of the dose curve; as a rule, active = well fitted curve in the direction sought with a large enough effect; inconclusive = small, poorly fitted or top-dose-only effect, or another doubt; inactive = no such curve, though single readings can be large; an effect the other way counts as inactive or inconclusive.
# Assays:
# [1] = qHTS of pediatric cancer cell lines to identify multiple opportunities for drug repurposing: Primary screen for OHS-50 cells (AID 1347103); also: potency is read from the fitted curve at half-maximal effect; nearly all actives have a fitted effect of over 40% in size
# Procedure, shortened: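 Cells (500-1,000/well) rested 5 h, then received compounds for 48 h; metabolically active cells were measured by CellTiter-Glo luminescence. Final concentrations spanned up to 46 µM (MIPE, 11-point) or 0.59 nM-46 µM (NPC, 8-point) in primary screens, 11-point in follow-ups.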
# [2] = qHTS of pediatric cancer cell lines to identify multiple opportunities for drug repurposing: Primary screen for Rh30 cells (AID 1347107); also: nearly all actives have a fitted effect of over 75% in size; also: potency is read from the fitted curve at half-maximal effect
# Procedure, shortened: (§1)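 Viability after 48 h compound treatment at 37C, 500-1,000 cells/well, read as ATP luminescence with CellTiter-Glo. Primary screens used 11-point (MIPE, 0.78 nM-46 µM) or 8-point (NPC, 0.59 nM-46 µM) final concentrations; follow-up screens used 11-point dilutions.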
# [3] = qHTS of pediatric cancer cell lines to identify multiple opportunities for drug repurposing: Confirmatory screen for NB1643 cells (AID 1347109); also: nearly all actives have a fitted effect of over 45% in size; also: potency is read from the fitted curve at half-maximal effect
# Procedure, shortened: as §1
# [4] = qHTS of pediatric cancer cell lines to identify multiple opportunities for drug repurposing: Confirmatory screen for SK-N-MC cells (AID 1347111);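 also: cells exposed to compound for 48 h before the readout; nearly all actives have a fitted effect of over 70% in size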; also: potency is read from the fitted curve at half-maximal effect
# Procedure, shortened: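 SK-N-MC cells at 500-1,000 cells/well in growth media were pre-incubated 5 h, then exposed to compounds at 11-point dilutions for 48 h at 37 degrees C, 5% CO2. Viability was read as CellTiter-Glo luminescence.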
# [5] = qHTS of pediatric cancer cell lines to identify multiple opportunities for drug repurposing: Confirmatory screen for BT-12 cells (AID 1347112); also: nearly all actives have a fitted effect of over 55% in size; also: potency is read from the fitted curve at half-maximal effect
# Procedure, shortened: as §1
# [6] = qHTS of pediatric cancer cell lines to identify multiple opportunities for drug repurposing: Confirmatory screen for LAN-5 cells (AID 1347113); also: nearly all actives have a fitted effect of over 65% in size; also: potency is read from the fitted curve at half-maximal effect
# Procedure, shortened: as §1
# [7] = qHTS of pediatric cancer cell lines to identify multiple opportunities for drug repurposing: Confirmatory screen for DAOY cells (AID 1347114); also: nearly all actives have a fitted effect of over 65% in size; also: potency is read from the fitted curve at half-maximal effect
# Procedure, shortened: (§2)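 Viability measured as metabolically active cells via CellTiter-Glo luminescence following 48 hours of compound exposure, 11-point dilutions in confirmatory testing. 500-1,000 cells/well plated 5 hours before dosing; controls were DMSO and 2.3 µM bortezomib.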
# [8] = qHTS of pediatric cancer cell lines to identify multiple opportunities for drug repurposing: Confirmatory screen for BT-37 cells (AID 1347117); also: nearly all actives have a fitted effect of over 55% in size; also: potency is read from the fitted curve at half-maximal effect
# Procedure, shortened: as §1
# [9] = qHTS of pediatric cancer cell lines to identify multiple opportunities for drug repurposing: Confirmatory screen for TC32 cells (AID 1347118); also: nearly all actives have a fitted effect of over 65% in size; also: potency is read from the fitted curve at half-maximal effect
# Procedure, shortened: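 qHTS, TC32, 48 h drug treatment, CellTiter-Glo luminescence as a proxy for metabolically active cells; primary top concentration 46 µM (MIPE 11-pt, NPC 8-pt); confirmatory 11-pt.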
# [10] = qHTS of pediatric cancer cell lines to identify multiple opportunities for drug repurposing: Confirmatory screen for MG 63 (6-TG R) cells (AID 1347119); also: nearly all actives have a fitted effect of over 55% in size; also: potency is read from the fitted curve at half-maximal effect
# Procedure, shortened: as §1
# [11] = qHTS of pediatric cancer cell lines to identify multiple opportunities for drug repurposing: Confirmatory screen for control Hh wild type fibroblast cells (AID 1347121); also: nearly all actives have a fitted effect of over 70% in size
# Procedure, shortened: as §1
# [12] = qHTS of pediatric cancer cell lines to identify multiple opportunities for drug repurposing: Confirmatory screen for Rh41 cells (AID 1347123);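 also: 48 h compound exposure; nearly all actives have a fitted effect of over 60% in size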; also: potency is read from the fitted curve at half-maximal effect
# Procedure, shortened: as §1
# [13] = qHTS of pediatric cancer cell lines to identify multiple opportunities for drug repurposing: Confirmatory screen for RD cells (AID 1347124);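 also: cells exposed to compound for 48 h before viability readout; nearly all actives have a fitted effect of over 65% in size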; also: potency is read from the fitted curve at half-maximal effect
# Procedure, shortened: as §1
# [14] = qHTS of pediatric cancer cell lines to identify multiple opportunities for drug repurposing: Primary screen for MG 63 (6-TG R) cells (AID 1347105); also: nearly all actives have a fitted effect of over 50% in size; also: potency is read from the fitted curve at half-maximal effect
# Procedure, shortened: (§3)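 Following a 5-hour attachment period, cells at 500-1,000/well received compounds and were cultured for 48 hours. CellTiter-Glo was added and luminescence read to estimate viable, metabolically active cells.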
# [15] = qHTS of pediatric cancer cell lines to identify multiple opportunities for drug repurposing: Primary screen for Rh41 cells (AID 1347108); also: nearly all actives have a fitted effect of over 70% in size; also: potency is read from the fitted curve at half-maximal effect
# Procedure, shortened: as §3
# [16] = qHTS of pediatric cancer cell lines to identify multiple opportunities for drug repurposing: Primary screen for control Hh wild type fibroblast cells (AID 1347106); also: nearly all actives have a fitted effect of over 55% in size; also: potency is read from the fitted curve at half-maximal effect
# Procedure, shortened: as §1
# [17] = qHTS of pediatric cancer cell lines to identify multiple opportunities for drug repurposing: Confirmatory screen for NB-EBc1 cells (AID 1347115); also: nearly all actives have a fitted effect of over 45% in size
# Procedure, shortened: as §1
# [18] = qHTS of pediatric cancer cell lines to identify multiple opportunities for drug repurposing: Confirmatory screen for SJ-GBM2 cells (AID 1347116); also: nearly all actives have a fitted effect of over 60% in size; also: potency is read from the fitted curve at half-maximal effect
# Procedure, shortened: as §2
# [19] = qHTS of pediatric cancer cell lines to identify multiple opportunities for drug repurposing: Primary screen for RD cells (AID 1347104); also: nearly all actives have a fitted effect of over 55% in size; also: potency is read from the fitted curve at half-maximal effect
# Procedure, shortened: as §3
smiles,measurement,setting,value
CC[C@]1(O)C[C@@H]2CN(CCc3c([nH]c4ccccc34)[C@@](C(=O)OC)(c3cc4c(cc3OC)N(C)[C@H]3[C@@](O)(C(=O)OC)[C@H](OC(C)=O)[C@]5(CC)C=CCN6CC[C@]43[C@@H]65)C2)C1,Potency,[1],30.9 nM (active) and 138 nM (active)
same,Potency,[2],inactive
same,Potency,[3],1.31 µM (active)
same,Potency,[4],657 nM (active) and 737 nM (active)
same,Potency,[5],1.65 µM (active) and 1.85 µM (active)
same,Potency,[6],2.33 µM (active)
same,Potency,[7],208 nM (active) and 233 nM (active)
same,Potency,[8],737 nM (active) and 1.17 µM (active)
same,Potency,[9],465 nM (active) and 827 nM (active)
same,Potency,[10],522 nM (active) and 1.04 µM (active)
same,Potency,[11],inactive
same,Potency,[12],82.7 nM (active) and 104 nM (active)
same,Potency,[13],1.17 µM (active)
O=C(Nc1ccccc1-c1cn2c(CN3CCNCC3)csc2n1)c1cnc2ccccc2n1,Potency,[1],27.3 µM (active)
same,Potency,[14],23.5 µM (active)
same,Potency,[2],23.5 µM (active)
same,Potency,[15],20.9 µM (active)
CC(=O)O[C@]1(C(C)=O)CC[C@@H]2[C@@H]3C[C@H](C)C4=CC(=O)CC[C@]4(C)[C@H]3CC[C@@]21C,Potency,[1],24.3 µM (active)
same,Potency,[16],inactive
same,Potency,[6],inactive
same,Potency,[7],inactive
same,Potency,[17],inactive
same,Potency,[10],inactive
same,Potency,[11],inactive
same,Potency,[13],inactive
CC=C(C)C(=O)O[C@H]1C(C)=C[C@]23C(=O)[C@@H](C=C(CO)[C@@H](O)[C@]12O)[C@H]1[C@@H](C[C@H]3C)C1(C)C,Potency,[1],21.7 µM (active)
same,Potency,[2],inactive
same,Potency,[3],inactive
same,Potency,[5],inactive
same,Potency,[17],inactive
same,Potency,[18],inactive
same,Potency,[8],inactive
same,Potency,[11],inactive
same,Potency,[12],13.1 µM (active)
same,Potency,[13],inactive
CC(C)n1nc(-c2ccc3oc(N)nc3c2)c2c(N)ncnc21,Potency,[1],0.0012 µM (active)
same,Potency,[14],0.0007 µM (active)
same,Potency,[2],11.8 µM (active)
same,Potency,[15],0.0235 µM (active)
same,Potency,[4],73.7 nM (active)
same,Potency,[5],117 nM (active)
same,Potency,[6],0.131 µM (active)
same,Potency,[7],5.85 µM (active)
same,Potency,[18],0.165 µM (active)
same,Potency,[8],36.9 nM (active)
same,Potency,[9],46.5 nM (active)
same,Potency,[10],46.5 nM (active)
same,Potency,[12],0.0293 µM (active)
same,Potency,[13],0.208 µM (active)
COc1cc2ncnc(-n3nc(-c4ccccn4)nc3N)c2cc1OC,Potency,[1],2.17 µM (active)
same,Potency,[14],inactive
same,Potency,[15],inactive
CO[C@@H](C(=O)N1Cc2[nH]nc(NC(=O)c3ccc(N4CCN(C)CC4)cc3)c2C1)c1ccccc1,Potency,[19],5.26 µM (active)
same,Potency,[14],1.48 µM (active)
same,Potency,[16],9.35 µM (active)
same,Potency,[2],inactive
same,Potency,[15],0.469 µM (active)
O=C(NOCC(O)CO)c1cc(Br)c(F)c(F)c1Nc1ccc(I)cc1F (centres undefined),Potency,[19],0.148 µM (active)
same,Potency,[14],11.8 µM (active)
same,Potency,[15],inactive
CC(C)n1cnc2c(NCCCCCCNC(=O)OC(C)(C)C)nc(NCCO)nc21,Potency,[19],33.2 µM (active)
same,Potency,[14],inactive
same,Potency,[16],inactive
COCCCCC(=NOCCN)c1ccc(C(F)(F)F)cc1,Potency,[19],33.2 µM (active)
same,Potency,[16],inactive
same,Potency,[2],23.5 µM (active)
same,Potency,[15],20.9 µM (active)
C[C@@H]1CCN(C(=O)CC#N)C[C@H]1N(C)c1ncnc2[nH]ccc12,Potency,[19],inactive
same,Potency,[16],inactive
same,Potency,[2],inactive
c1ccc2c(Cc3c[nH]c4ccccc34)c[nH]c2c1,Potency,[19],14.8 µM (active)
same,Potency,[14],5.9 µM (active)
same,Potency,[16],4.69 µM (active)
same,Potency,[15],14.8 µM (active)
O=c1cc(-c2ccccc2)oc2cc(O)c(O)c(O)c12,Potency,[14],inactive
CO[C@H]1C[C@@H]2CC[C@@H](C)[C@@](O)(O2)C(=O)C(=O)N2CCCC[C@@H]2C(=O)O[C@H]([C@@H](C)C[C@@H]2CC[C@H](O)[C@H](OC)C2)CC(=O)[C@H](C)C=C(C)[C@@H](O)[C@@H](OC)C(=O)[C@H](C)C[C@H](C)C=CC=CC=C1C,Potency,[19],inactive
same,Potency,[14],inactive
same,Potency,[16],inactive
same,Potency,[2],inactive
N#CC1(c2ccc(NC(=O)c3cccnc3NCc3ccncc3)cc2)CCCC1,Potency,[19],inactive
same,Potency,[14],inactive
same,Potency,[16],inactive
same,Potency,[2],inactive
same,Potency,[15],inactive
COC(=O)C1=CO[C@@H](O)[C@@H]2C(CO)=CC[C@@H]12,Potency,[19],inactive
same,Potency,[16],inactive
same,Potency,[2],inactive
same,Potency,[15],inactive
CCC(=O)O[C@]1(C(=O)CO)CC[C@H]2[C@@H]3CCC4=CC(=O)CC[C@]4(C)[C@@H]3CC[C@@]21C,Potency,[19],inactive
same,Potency,[14],inactive
same,Potency,[16],inactive
same,Potency,[2],inactive
same,Potency,[15],inactive
O=C(O)C=Cc1ccc(O)c(O)c1,Potency,[19],33.2 µM (active)
same,Potency,[14],inactive
same,Potency,[16],inactive
same,Potency,[2],23.5 µM (active)
Cc1ccc(C(C)(O)c2nc3ccccc3s2)c(C)c1 (centres undefined),Potency,[19],inactive
same,Potency,[16],inactive
same,Potency,[2],inactive
same,Potency,[15],inactive
CCc1ccc(C=C2SC(=S)NC2=O)cc1,Potency,[19],inactive
same,Potency,[14],inactive
same,Potency,[16],inactive
same,Potency,[2],inactive
Cc1c[nH]c(C=C2C(=O)Nc3ccccc32)c1CCC(=O)O,Potency,[19],inactive
same,Potency,[14],inactive
same,Potency,[15],inactive
CC1(C)O[C@H]2C[C@@H]3[C@H]4CCC5=CC(=O)C=C[C@]5(C)[C@@]4(F)[C@@H](O)C[C@]3(C)[C@]2(C(=O)CO)O1,Potency,[19],inactive
same,Potency,[14],inactive
same,Potency,[16],inactive
same,Potency,[2],inactive
same,Potency,[15],inactive
same,Potency,[3],inactive
same,Potency,[4],inactive
same,Potency,[5],inactive
same,Potency,[6],inactive
same,Potency,[7],inactive
same,Potency,[18],inactive
same,Potency,[8],inactive
same,Potency,[10],inactive
same,Potency,[12],inactive
same,Potency,[13],inactive
CC1(C)S[C@H]2[C@H](NC(=O)[C@@H](N)c3ccc(O)cc3)C(=O)N2[C@@H]1C(=O)O,Potency,[19],2.96 µM (active)
same,Potency,[14],3.72 µM (active)
same,Potency,[16],inactive
same,Potency,[15],3.72 µM (active)
same,Potency,[3],inactive
same,Potency,[5],inactive
same,Potency,[6],inactive
same,Potency,[7],inactive
same,Potency,[17],inactive
same,Potency,[18],inactive
same,Potency,[8],inactive
same,Potency,[9],inactive
same,Potency,[10],inactive
same,Potency,[11],inactive
same,Potency,[12],inactive
same,Potency,[13],inactive

# — PubChem BioAssay (NCATS)
